Where “and” joins values, the source holds several entries; their conditions need not be identical. Equal entries are not always repeated. A number with no mark means an inactive call. Inconclusive results are not listed. Calls of active or inactive are those of the source. Calls follow the shape of the dose curve; as a rule, active = well fitted curve in the direction sought with a large enough effect in the repeat runs; inconclusive = weak or mixed curves; inactive = no such curve, though single readings can be large; an effect the other way counts as inactive or inconclusive.

Consider 22 molecules from PubChem BioAssay (Tox21).

Test [1] in a line: Human pregnane X receptor (PXR) small molecule agonists, qHTS cell viability counter screen (AID 1346977). Also: nearly all actives have a fitted effect of over 50% in size. Also: potency is read from the fitted curve at half-maximal effect. The gist of the method: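 After a 5hr pre-incubation, PXR-Luc HepG2 cells received compounds plus positive control in DMSO and were kept 24hr at 37C. Cell viability was quantified by fluorescence from CellTiter-Fluor added for the final hour.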
A short description of test [2]: Caspase-3/7 induction in HepG2 cells by small molecules, qHTS assay (AID 1346978). Also: nearly all actives have a fitted effect of over 15% in size. Also: potency is read from the fitted curve at half-maximal effect. The gist of the method: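 Wild-type HepG2 cells (2,000/well) were settled 5 h at 37 C, 5% CO2, then exposed to compounds in DMSO for 17 h. Caspase-3/7 activity was read by luminescence 30 min after adding Caspase-Glo 3/7 reagent at room temperature.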
(In general: Quantitative high-throughput screening tests each substance at several concentrations.)

The nature of test [3]: Caspase-3/7 induction in CHO-K1 cells by small molecules, qHTS cell viability counter screen (AID 1346979). Also: nearly all actives have a fitted effect of over 35% in size. Also: potency is read from the fitted curve at half-maximal effect. The gist of the method:
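Multiplexed with Caspase-Glo 3/7 in CHO-K1 cells, this counter screen added CellTiter-Fluor after 16hr of compound exposure and recorded fluorescence 1hr later.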

The nature of test [4]: Caspase-3/7 induction in CHO-K1 cells by small molecules, qHTS assay (AID 1346980). Also: nearly all actives have a fitted effect of over 15% in size. Also: potency is read from the fitted curve at half-maximal effect. In outline: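 Wild-type cells were seeded at 1,500 per well and settled 5 hr at 37 C, 5% CO2, then exposed to DMSO-dissolved compounds for 17 hr. Caspase-Glo 3/7 reagent was added, and luminescence was read after 30min at room temperature.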
A short description of test [5]: Caspase-3/7 induction in HepG2 cells by small molecules, qHTS cell viability counter screen (AID 1346981). Also: nearly all actives have a fitted effect of over 30% in size. Also: potency is read from the fitted curve at half-maximal effect. In outline:
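Wild-type HepG2 cells, 2,000/well, settled 5 hr at 37 C, 5% CO2 before compound addition. Viability read by CellTiter-Fluor fluorescence, reagent added after 16 hr compound exposure, then 1 hr at 37C, in the same wells as the caspase read.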

Test [6] addresses Cytochrome P450 2D6 (Homo sapiens) (UniProt P10635). Description: Cytochrome P450 Family 2 Subfamily D Member 6 (CYP2D6) small molecule antagonists: luciferase reporter qHTS assay (AID 1671196). Also: nearly all actives have a fitted effect of over 50% in size. Also: potency is read from the fitted curve at half-maximal effect. In outline:
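Cell-free P450-Glo system: CYP2D6 with proluciferin substrate was pre-incubated with compound for 10 min, then reacted with NADPH regeneration for 1 h at room temperature. Luciferin product was detected after 20 min, and data were reported as relative luminescence units.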
For orientation: In a reporter assay the amount or activity of a reporter protein is the signal.

In test [7] the target is Nuclear receptor subfamily 1 group I member 2 (Homo sapiens) (UniProt O75469). Kind of test: Human pregnane X receptor (PXR) small molecule agonists, qHTS assay (AID 1346982). Also: nearly all actives have a fitted effect of over 35% in size. Also: potency is read from the fitted curve at half-maximal effect. The gist of the method: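 PXR-Luc HepG2 reporter cells (CYP3A4-driven luciferase) in 5% charcoal-stripped FBS medium, plated 5 h before compound addition, then treated 24 h at 37C. Luciferase read by ONE-Glo luminescence after 30 min at room temperature.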

For test [8], the target named is Nuclear receptor subfamily 1 group I member 2 (Rattus norvegicus) (UniProt Q9R1A7). Kind of test: Rat pregnane X receptor (rPXR) activation by small molecules, qHTS assay (AID 1346983). Also: nearly all actives have a fitted effect of over 20% in size. As to conditions: rPXR luciferase reporter cells, One-Glo luminescence, 24 h; max activation: active compounds read high. The gist of the method:
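Cell-based rPXR luciferase reporter assay, 2,000 cells per well, rested 5hr at 37 C before compound addition in DMSO, then 24 hr at 37 C. One-Glo reagent was added and luminescence read after 30 min at room temperature.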

In test [9] the target is Nuclear receptor subfamily 1 group I member 2 (Homo sapiens) (UniProt O75469). Description: CYP3A4 induction through human pregnane X receptor (PXR) by small molecules, qHTS assay (AID 1346984). Also: nearly all actives have a fitted effect of over 40% in size. The gist of the method:
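DPX-2 HepG2 cells carrying a PXR response element and CYP3A4-promoter luciferase construct, treated with compounds 24 hr at 37C. Then P450-Glo CYP3A4 Luciferin-IPA substrate (3uM final) for 3 hr at 37C, One-Glo added, luminescence read.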

Test [10] has the same target. Description: Human pregnane X receptor (PXR) activation by small molecules, qHTS assay (AID 1346985). Also: nearly all actives have a fitted effect of over 40% in size. Also: potency is read from the fitted curve at half-maximal effect. In outline: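 DPX-2 cells (HepG2 co-transfected with a PXR response element and a CYP3A4-promoter luciferase construct) were seeded at 2,000 per well, rested 5 hr at 37C, then exposed to DMSO-dissolved compounds for 24 hr. Activation was read as luciferase luminescence.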
% is scaled to controls: 0 for no effect and ±100 for the full control effect.

Chain of Nuclear receptor subfamily 1 group I member 2 (Rattus norvegicus) (Q9R1A7 whole entry, looked up): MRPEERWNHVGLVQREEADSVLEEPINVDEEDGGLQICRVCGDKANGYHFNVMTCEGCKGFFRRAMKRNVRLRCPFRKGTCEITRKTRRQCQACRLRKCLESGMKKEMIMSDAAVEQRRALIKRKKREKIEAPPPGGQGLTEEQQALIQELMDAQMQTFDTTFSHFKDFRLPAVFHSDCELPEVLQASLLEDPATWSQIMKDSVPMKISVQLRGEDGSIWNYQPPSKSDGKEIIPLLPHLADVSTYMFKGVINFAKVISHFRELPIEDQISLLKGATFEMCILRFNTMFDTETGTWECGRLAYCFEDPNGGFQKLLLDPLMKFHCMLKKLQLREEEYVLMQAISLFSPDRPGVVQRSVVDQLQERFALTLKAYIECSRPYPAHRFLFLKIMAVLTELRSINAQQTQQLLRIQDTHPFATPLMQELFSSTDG
Chain of Nuclear receptor subfamily 1 group I member 2 (Homo sapiens) (O75469 whole entry, looked up): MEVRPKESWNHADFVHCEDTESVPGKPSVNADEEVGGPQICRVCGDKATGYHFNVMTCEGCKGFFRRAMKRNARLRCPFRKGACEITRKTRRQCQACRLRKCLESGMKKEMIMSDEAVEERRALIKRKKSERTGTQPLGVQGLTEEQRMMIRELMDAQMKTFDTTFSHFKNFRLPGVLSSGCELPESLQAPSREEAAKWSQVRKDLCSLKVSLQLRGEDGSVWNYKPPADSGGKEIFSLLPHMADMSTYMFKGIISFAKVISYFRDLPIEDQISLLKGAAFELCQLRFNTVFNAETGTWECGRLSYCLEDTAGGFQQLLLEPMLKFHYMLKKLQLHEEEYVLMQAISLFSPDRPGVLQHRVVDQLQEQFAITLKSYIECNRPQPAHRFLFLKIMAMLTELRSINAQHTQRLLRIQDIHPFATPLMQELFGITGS
Chain of Cytochrome P450 2D6 (Homo sapiens) (P10635 whole entry, looked up): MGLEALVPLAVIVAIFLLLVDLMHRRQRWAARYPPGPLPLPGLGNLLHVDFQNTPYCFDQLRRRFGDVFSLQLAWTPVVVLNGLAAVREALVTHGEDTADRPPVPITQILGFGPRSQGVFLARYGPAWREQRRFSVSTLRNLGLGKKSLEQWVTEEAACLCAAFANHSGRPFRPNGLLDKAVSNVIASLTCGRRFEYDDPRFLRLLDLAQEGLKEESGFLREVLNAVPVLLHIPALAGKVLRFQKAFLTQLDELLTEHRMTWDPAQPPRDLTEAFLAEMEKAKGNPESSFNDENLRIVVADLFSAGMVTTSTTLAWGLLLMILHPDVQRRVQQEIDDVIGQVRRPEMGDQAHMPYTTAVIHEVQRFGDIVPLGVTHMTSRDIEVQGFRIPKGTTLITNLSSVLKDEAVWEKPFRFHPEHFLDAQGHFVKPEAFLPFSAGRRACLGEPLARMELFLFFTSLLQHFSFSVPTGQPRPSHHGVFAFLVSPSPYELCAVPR

As for `CC1=NC(C)OC1C` (stereo not drawn), the Potency entry in test [1], in [2], in test [3], in test [4] and in test [5] was “inactive” throughout. Also, the Potency in test [6] was 71 µM (active).

As for `Nc1cc(C(F)(F)F)ccc1S`, the Potency entry in test [1], in test [2] and in test [5] was “inactive” throughout. The Potency in test [3] was 26.6 µM (active); in test [7], 13.3 µM (active).

On to `CCCCCCCCCCCCCCCCCC[N+](C)(C)C`, for which the figures for the Potency in test [1], in test [3] and in test [6] were 54.6 µM (active), 27.4 µM (active) and 0.635 µM (active), respectively. Moreover, the Potency result in [2], in [4] and in test [7] was “inactive” in each case.

For `C=CC(=O)OCC(CO)(COC(=O)C=C)COC(=O)C=C`, the Potency in test [1] is 17.8 µM (active) and 21.7 µM (active); in test [2], 19.4 µM (active) and 24.3 µM (active); in test [3], 2.74 µM (active) and 6.11 µM (active); in [4] it was 2.44 µM (active) and 6.11 µM (active); in test [5] it was 17.3 µM (active) and 21.7 µM (active); in test [6], 40.1 µM (active) and 63.3 µM (active).

Take `COc1c(C)c2c(c(O)c1C/C=C(\C)CCC(=O)O)C(=O)OC2`: the Potency result in test [1], in [2], in [4], in test [7], in test [9] and in [10] was “inactive” throughout. For the same molecule, in test [6], the Potency entry is “inactive”. The Potency in [3] is 1.19 µM (active). Also, in test [8], the max activation was -5.38%.

As for `NC(=O)C1(N2CCCCC2)CCN(CCCN2c3ccccc3CCc3ccc(Cl)cc32)CC1`, the Potency in [1] was 13.3 µM (active); in test [2] it was 33.5 µM (active); in [3], 26.6 µM (active); in test [7], 1.33 µM (active); in test [6], 7.76 µM (active).

As to `NNc1nc(-c2ccc([N+](=O)[O-])cc2)cs1`, the Potency in [1] was 27.3 µM (active); in test [3], 27.3 µM (active); in test [5], 30.6 µM (active); in [6], 14.2 µM (active). The Potency result in test [2] and in test [4] was “inactive” in each case.

Regarding `N=C1N=C(N)c2cc3ccccc3cc21`, the Potency in test [1] was 15.8 µM (active); in test [2], 45.8 µM (active); in test [3] it was 25.8 µM (active); in test [5], 19.3 µM (active); in test [7] it was 12.2 µM (active); in test [6] it was 32.6 µM (active).

`CCCCCCCCNC(C)C(O)c1ccc(SC(C)C)cc1` (stereo not drawn): the Potency in test [1] is 13.3 µM (active); in [2] it was 21.1 µM (active); in [3], 16.8 µM (active); in test [5], 29.8 µM (active); in [6], 1.95 µM (active).

On to `COc1ccc(CN2CCN(C(c3ccc(F)cc3)c3ccc(F)cc3)CC2)c(OC)c1OC`, for which the Potency is 26.6 µM (active) in [1], 26.6 µM (active) in test [3], 26.6 µM (active) in test [5] and 4.9 µM (active) in test [6]. Besides, the Potency result in [2] and in test [4] was “inactive” throughout. For the same molecule, the max activation in [8] was -8.37%.

In the case of `CCc1cc(Cc2cc(CC)c(N)c(CC)c2)cc(CC)c1N`, the Potency in test [1] was 27.3 µM (active); in [3], 27.3 µM (active); in test [7] it was 21.7 µM (active); in test [6], 25.2 µM (active). Also, the Potency entry in test [2] and in test [4] was “inactive” each time.

With `N#CC1(c2ccc(F)cc2)CCC(=O)CC1`, the Potency result in test [1], in test [2], in test [3], in test [4], in [5] and in test [6] was “inactive” each time.

On to `CCCCc1oc2ccc(NS(C)(=O)=O)cc2c1C(=O)c1ccc(OCCCN(CCCC)CCCC)cc1`, for which the Potency was 18.8 µM (active) in test [1]; 18.8 µM (active) in test [2]; 16.8 µM (active) in [3]; 26.6 µM (active) in test [5]; 11 µM (active) in test [6]. Further, in test [4], the Potency entry is “inactive”.

For the molecule `Nc1ccccc1O`, the Potency in test [1] is 60.3 µM (active); in test [3] it was 24 µM (active); in test [7], 13.5 µM (active); in test [6], 31.3 µM (active). Moreover, the Potency result in test [2] and in test [4] was “inactive” throughout.

On to `N=C1N=C(N)c2ccccc21`, for which the Potency in [1] was 27.3 µM (active); in [2], 54.5 µM (active); in [3], 61.1 µM (active); in [5], 27.3 µM (active); in test [7], 24.3 µM (active); in [6] it was 56.4 µM (active).

For the molecule `Oc1ccc(Cl)cc1Sc1cc(Cl)ccc1O`, the results for the Potency in test [1], in test [3] and in [5] were 15.3 µM (active), 30.6 µM (active) and 38.5 µM (active), respectively. In addition, the Potency result in test [2], in [4] and in test [6] was “inactive” in each case.

For `CNc1ccc(O)cc1`, the Potency in test [1] was 61 µM (active); in [3], 13.7 µM (active); in [5], 54.4 µM (active); in test [6], 12.6 µM (active). Besides, the Potency entry in test [2] and in test [4] was “inactive” throughout.

For the molecule `O=C(O)c1cc(O)c2c(c1)C(=O)c1cccc(O)c1C2=O`, the figures for the Potency in test [1], in test [3] and in test [5] were 25.1 µM (active), 35.4 µM (active) and 44.6 µM (active), respectively. The Potency entry in [2], in test [4] and in [6] was “inactive” in each case.

Turning to `CCCCN1CCCC[C@H]1C(=O)Nc1c(C)cccc1C`, the Potency result in test [1], in test [2], in test [3], in [4] and in test [5] was “inactive” in each case. In addition, in test [6], the Potency is 0.617 µM (active).

As to `CCOC(=O)c1nc(C(Cl)(Cl)Cl)n(-c2ccc(Cl)cc2Cl)n1`, the Potency was 54.5 µM (active) in [1], 54.5 µM (active) in test [3], 19.3 µM (active) in [7] and 14.2 µM (active) in test [6]. In addition, the Potency result in test [2] and in test [4] was “inactive” each time.

In the case of `CN1CCC(Nc2ncc3ncnc(Nc4ccc(F)c(Cl)c4)c3n2)CC1`, the Potency is 26.6 µM (active) in test [1], 29.8 µM (active) in test [3], 28.2 µM (active) in test [10] and 6.92 µM (active) in [6]. Besides, the Potency result in [2] and in test [4] was “inactive” each time. Besides, the max activation in test [8] is -19.5%.

Take `Oc1ccc2cc(SSc3ccc4cc(O)ccc4c3)ccc2c1`: the Potency entry in [1], in test [2] and in test [4] was “inactive” in each case. The Potency was 48.6 µM (active) and 54.5 µM (active) in [3]; 17.2 µM (active) and 15.4 µM (active) in test [7].
